From article PMC11062922 (Nature Chemical Biology, 2023)
Read-outs that look alike come from different tables or passages of the source.

Legend:
[1] = tested on: PRKD2; settings: read-out: apparent Kd, n = 1
[2] = tested on: PRKD3; settings: read-out: apparent Kd, n = 1

Work on Lestaurtinib yielded a potency estimated from few doses ([1]; compound concentrations:100 nM and 1000 nM (sheet 'Lestaurtinib' of Supplementary Table 1),run:Lestaurtinib_02741_R1,Plate:MR023) of 38.5 nM, a potency estimated from few doses ([1]; compound concentrations:100 nM and 1000 nM (sheet 'Lestaurtinib' of Supplementary Table 1),run:Lestaurtinib_02748_R1,Plate:MR024) of 45.6 nM and a potency estimated from few doses ([1]; compound concentrations:100 nM and 1000 nM (sheet 'Lestaurtinib' of Supplementary Table 1),run:Lestaurtinib_02748_R2,Plate:MR024) of 48.1 nM. It also gave a potency estimated from few doses ([1]; compound concentrations:100 nM and 1000 nM (sheet 'Lestaurtinib' of Supplementary Table 1),run:Lestaurtinib_02748_R3,Plate:MR024) of 45.9 nM, a potency estimated from few doses ([1]; compound concentrations:100 nM and 1000 nM (sheet 'Lestaurtinib' of Supplementary Table 1),run:Lestaurtinib_02752_R1,Plate:MR025) of 59.6 nM and a potency estimated from few doses ([1]; compound concentrations:100 nM and 1000 nM (sheet 'Lestaurtinib' of Supplementary Table 1),run:Lestaurtinib_02752_R2,Plate:MR025) of 58 nM. It also gave a potency estimated from few doses ([1]; compound concentrations:100 nM and 1000 nM (sheet 'Lestaurtinib' of Supplementary Table 1),run:Lestaurtinib_02752_R3,Plate:MR025) of 35.6 nM, a potency estimated from few doses ([1]; compound concentrations:100 nM and 1000 nM (sheet 'Lestaurtinib' of Supplementary Table 1),run:Lestaurtinib_02765_R1,Plate:MR026) of 39.1 nM and a potency estimated from few doses ([1]; compound concentrations:100 nM and 1000 nM (sheet 'Lestaurtinib' of Supplementary Table 1),run:Lestaurtinib_02765_R2,Plate:MR026) of 69.2 nM. The potency estimated from few doses ([1]; compound concentrations:100 nM and 1000 nM (sheet 'Lestaurtinib' of Supplementary Table 1),run:Lestaurtinib_02765_R3,Plate:MR026) was 67.9 nM, the potency estimated from few doses ([1]; compound concentrations:100 nM and 1000 nM (sheet 'Lestaurtinib' of Supplementary Table 1),run:Lestaurtinib_02766_R1,Plate:MR027) was 45.5 nM and the potency estimated from few doses ([1]; compound concentrations:100 nM and 1000 nM (sheet 'Lestaurtinib' of Supplementary Table 1),run:Lestaurtinib_02766_R2,Plate:MR027) was 40.9 nM. It also gave a potency estimated from few doses ([1]; compound concentrations:100 nM and 1000 nM (sheet 'Lestaurtinib' of Supplementary Table 1),run:Lestaurtinib_02768_R2,Plate:MR028) of 44 nM, a potency estimated from few doses ([1]; compound concentrations:100 nM and 1000 nM (sheet 'Lestaurtinib' of Supplementary Table 1),run:Lestaurtinib_02768_R3,Plate:MR028) of 41.6 nM and a potency estimated from few doses ([1]; compound concentrations:100 nM and 1000 nM (sheet 'Lestaurtinib' of Supplementary Table 1),run:Lestaurtinib_02795_R1,Plate:MR022) of 45 nM. It also gave a potency estimated from few doses ([1]; compound concentrations:100 nM and 1000 nM (sheet 'Lestaurtinib' of Supplementary Table 1),run:Lestaurtinib_02795_R2,Plate:MR022) of 37.3 nM, a potency estimated from few doses ([1]; compound concentrations:100 nM and 1000 nM (sheet 'Lestaurtinib' of Supplementary Table 1),run:Lestaurtinib_02802_R2,Plate:MR029) of 43.6 nM and a potency estimated from few doses ([1]; compound concentrations:100 nM and 1000 nM (sheet 'Lestaurtinib' of Supplementary Table 1),run:Lestaurtinib_02802_R3,Plate:MR029) of 32.9 nM. For the same substance, the potency estimated from few doses ([1]; compound concentrations:100 nM and 1000 nM (sheet 'Lestaurtinib' of Supplementary Table 1),run:Lestaurtinib_02896_R1,Plate:MR030) was 43 nM, the potency estimated from few doses ([1]; compound concentrations:100 nM and 1000 nM (sheet 'Lestaurtinib' of Supplementary Table 1),run:Lestaurtinib_02896_R2,Plate:MR030) was 50.1 nM and the potency estimated from few doses ([1]; compound concentrations:100 nM and 1000 nM (sheet 'Lestaurtinib' of Supplementary Table 1),run:Lestaurtinib_02896_R3,Plate:MR030) was 40.6 nM. For the same substance, the potency estimated from few doses ([1]; compound concentrations:100 nM and 1000 nM (sheet 'Lestaurtinib' of Supplementary Table 1),run:Lestaurtinib_03172_R1,Plate:MR031) was 29.7 nM, the potency estimated from few doses ([1]; compound concentrations:100 nM and 1000 nM (sheet 'Lestaurtinib' of Supplementary Table 1),run:Lestaurtinib_03172_R2,Plate:MR031) was 36 nM and the potency estimated from few doses ([1]; compound concentrations:100 nM and 1000 nM (sheet 'Lestaurtinib' of Supplementary Table 1),run:Lestaurtinib_03172_R3,Plate:MR031) was 44.1 nM. For the same substance, the potency estimated from few doses ([1]; compound concentrations:100 nM and 1000 nM (sheet 'Lestaurtinib' of Supplementary Table 1),run:Lestaurtinib_03252_R1,Plate:MR032) was 27.4 nM, the potency estimated from few doses ([1]; compound concentrations:100 nM and 1000 nM (sheet 'Lestaurtinib' of Supplementary Table 1),run:Lestaurtinib_03252_R2,Plate:MR032) was 32.1 nM and the potency estimated from few doses ([1]; compound concentrations:100 nM and 1000 nM (sheet 'Lestaurtinib' of Supplementary Table 1),run:Lestaurtinib_03260_R1,Plate:MR033) was 52.3 nM. It also gave a potency estimated from few doses ([2]; compound concentrations:100 nM and 1000 nM (sheet 'Lestaurtinib' of Supplementary Table 1),run:Lestaurtinib_02339_R1,Plate:MR001) of 98.8 nM, a potency estimated from few doses ([2]; compound concentrations:100 nM and 1000 nM (sheet 'Lestaurtinib' of Supplementary Table 1),run:Lestaurtinib_02339_R2,Plate:MR001) of 98.8 nM and a potency estimated from few doses ([2]; compound concentrations:100 nM and 1000 nM (sheet 'Lestaurtinib' of Supplementary Table 1),run:Lestaurtinib_02364_R1,Plate:MR002) of 97.6 nM. For the same substance, the potency estimated from few doses ([2]; compound concentrations:100 nM and 1000 nM (sheet 'Lestaurtinib' of Supplementary Table 1),run:Lestaurtinib_02364_R3,Plate:MR002) was 93.5 nM, the potency estimated from few doses ([2]; compound concentrations:100 nM and 1000 nM (sheet 'Lestaurtinib' of Supplementary Table 1),run:Lestaurtinib_02367_R1,Plate:MR003) was 45.3 nM and the potency estimated from few doses ([2]; compound concentrations:100 nM and 1000 nM (sheet 'Lestaurtinib' of Supplementary Table 1),run:Lestaurtinib_02367_R2,Plate:MR003) was 62.3 nM. For the same substance, the potency estimated from few doses ([2]; compound concentrations:100 nM and 1000 nM (sheet 'Lestaurtinib' of Supplementary Table 1),run:Lestaurtinib_02367_R3,Plate:MR003) was 63.6 nM, the potency estimated from few doses ([2]; compound concentrations:100 nM and 1000 nM (sheet 'Lestaurtinib' of Supplementary Table 1),run:Lestaurtinib_02381_R2,Plate:MR004) was 59.1 nM and the potency estimated from few doses ([2]; compound concentrations:100 nM and 1000 nM (sheet 'Lestaurtinib' of Supplementary Table 1),run:Lestaurtinib_02407_R1,Plate:MR005) was 98 nM. It also gave a potency estimated from few doses ([2]; compound concentrations:100 nM and 1000 nM (sheet 'Lestaurtinib' of Supplementary Table 1),run:Lestaurtinib_02407_R2,Plate:MR005) of 51.7 nM, a potency estimated from few doses ([2]; compound concentrations:100 nM and 1000 nM (sheet 'Lestaurtinib' of Supplementary Table 1),run:Lestaurtinib_02422_R1,Plate:MR006) of 76.7 nM and a potency estimated from few doses ([2]; compound concentrations:100 nM and 1000 nM (sheet 'Lestaurtinib' of Supplementary Table 1),run:Lestaurtinib_02422_R2,Plate:MR006) of 42 nM. It also gave a potency estimated from few doses ([2]; compound concentrations:100 nM and 1000 nM (sheet 'Lestaurtinib' of Supplementary Table 1),run:Lestaurtinib_02422_R3,Plate:MR006) of 81.8 nM, a potency estimated from few doses ([2]; compound concentrations:100 nM and 1000 nM (sheet 'Lestaurtinib' of Supplementary Table 1),run:Lestaurtinib_02437_R1,Plate:MR007) of 84 nM and a potency estimated from few doses ([2]; compound concentrations:100 nM and 1000 nM (sheet 'Lestaurtinib' of Supplementary Table 1),run:Lestaurtinib_02437_R3,Plate:MR007) of 5.38 nM.
